# Source: PubChem BioAssay (EPA / NIEHS)
# Calls of active or inactive are those of the source. Rule for the calls: active = hit-call score of the fitted dose curve at least 0.9, where 1 is the maximum; inactive = score below 0.9.
# Legend:
# [1] = read-out: Thrombomodulin, THBD (gene 7056); assay: BSK_CASM3C_Thrombomodulin: BioMAP Diversity Plus: CASM3C Assay for Thrombomodulin Biomarker Activity (AID 2283051); conditions: primary human coronary artery smooth muscle cells; actives raise or lower the signal;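 note: thrombomodulin protein level measured by ELISA 24 h after dosing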
# [2] = read-out: Tissue Factor, F3 (gene 2152); assay: BSK_CASM3C_TissueFactor: BioMAP Diversity Plus: CASM3C Assay for Tissue Factor Biomarker Activity (AID 2283052); conditions: primary human coronary artery smooth muscle cells; actives raise or lower the signal;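 note: cell surface tissue factor protein level read by ELISA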
# [3] = read-out: Interferon-gamma inducible Protein 10 (IP10), CXCL10 (gene 3627); assay: BSK_hDFCGF_IP10: BioMAP Diversity Plus: hDFCGF Assay for Interferon-gamma inducible Protein 10 (IP10) Biomarker Activity (AID 2283053); conditions: primary human foreskin fibroblasts; actives raise or lower the signal
# How it was run: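 Primary human foreskin fibroblasts exposed to chemicals for 24 h. IP-10 measured by ELISA; changes fitted bidirectionally against DMSO baseline.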
# [4] = read-out: Urokinase-type plasminogen activator receptor (uPAR), PLAUR (gene 5329); assay: BSK_CASM3C_uPAR: BioMAP Diversity Plus: CASM3C Assay for Urokinase-type plasminogen activator receptor (uPAR) Biomarker Activity (AID 2283054); conditions: primary human coronary artery smooth muscle cells; actives raise or lower the signal;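 note: cell-surface uPAR protein level quantified by ELISA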
# [5] = read-out: Vascular cell adhesion molecule 1 (VCAM1), VCAM1 (gene 7412); assay: BSK_CASM3C_VCAM1: BioMAP Diversity Plus: CASM3C Assay for Vascular cell adhesion molecule 1 (VCAM1) Biomarker Activity (AID 2283055); conditions: primary human coronary artery smooth muscle cells; actives raise or lower the signal;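 note: VCAM-1 protein level quantified by ELISA on the cells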
# [6] = read-out: Collagen III, COL3A1 (gene 1281); assay: BSK_hDFCGF_CollagenIII: BioMAP Diversity Plus: hDFCGF Assay for Collagen III Biomarker Activity (AID 2283056); conditions: primary human foreskin fibroblasts; actives raise or lower the signal
# How it was run: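 Human foreskin primary fibroblasts were exposed to test chemicals for 24 h, after which collagen III was quantified by ELISA. Activity was fitted bidirectionally against DMSO as negative control and baseline.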
# [7] = read-out: Epidermal growth factor receptor (EGFR), EGFR (gene 1956); assay: BSK_hDFCGF_EGFR: BioMAP Diversity Plus: hDFCGF Assay for Epidermal growth factor receptor (EGFR) Biomarker Activity (AID 2283057); conditions: primary human foreskin fibroblasts; actives raise or lower the signal
# How it was run: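 Primary human foreskin fibroblasts (hDFCGF system), sampled 24 h after dosing; EGFR quantified by ELISA. Bidirectional fit relative to DMSO baseline; SRB total-protein staining in parallel cultures for cytotoxicity.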
# [8] = read-out: Interleukin-8 (IL8), CXCL8 (gene 3576); assay: BSK_hDFCGF_IL8: BioMAP Diversity Plus: hDFCGF Assay for Interleukin-8 (IL8) Biomarker Activity (AID 2283058); conditions: primary human foreskin fibroblasts; actives raise or lower the signal
# How it was run: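 hDFCGF human dermal fibroblasts; 24 h chemical exposure; IL-8 by ELISA; bidirectional curve fit vs DMSO baseline; gain or loss of signal scored.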
# [9] = BSK_hDFCGF_Proliferation: Cell Proliferation Assessment in the BioMAP Diversity Plus: hDFCGF Assay (AID 2283059); conditions: primary human foreskin fibroblasts;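 note: curves fitted for both rise and fall of signal versus DMSO baseline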
# How it was run: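 Primary human foreskin fibroblasts, sub-confluent; […]; 10% TCA fix, 0.1% SRB stain, A560 total protein. Gain/loss fitted bidirectionally vs DMSO control.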
# [10] = read-out: Macrophage colony-stimulating factor (MCSF), CSF1 (gene 1435); assay: BSK_hDFCGF_MCSF: BioMAP Diversity Plus: hDFCGF Assay for Macrophage colony-stimulating factor (MCSF) Biomarker Activity (AID 2283060); conditions: primary human foreskin fibroblasts; actives raise or lower the signal
# How it was run: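 Human foreskin primary fibroblasts were treated with test chemical for 24 h, and M-CSF was then measured by ELISA. Data were fitted bidirectionally against DMSO as the negative control and activity baseline.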
# [11] = BSK_hDFCGF_SRB: Viability Assessment in the BioMAP Diversity Plus: hDFCGF Assay (AID 2283061); conditions: primary human foreskin fibroblasts;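 note: cells exposed to compound for 24 h before the read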
# How it was run: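 Human foreskin primary fibroblasts were treated with compound and assessed 24 h after dosing. Total protein was measured by sulforhodamine B staining (0.1% SRB after 10% TCA fixation, 560 nm read) as a cytotoxicity marker, with bidirectional fitting against DMSO baseline.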
# [12] = read-out: TIMP metallopeptidase inhibitor 1 (TIMP1), TIMP1 (gene 7076); assay: BSK_hDFCGF_TIMP1: BioMAP Diversity Plus: hDFCGF Assay for TIMP metallopeptidase inhibitor 1 (TIMP1) Biomarker Activity (AID 2283062); conditions: primary human foreskin fibroblasts; actives raise or lower the signal
# How it was run: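 Primary human foreskin fibroblasts in the hDFCGF system were dosed with compound for 24 h, then TIMP-1 was measured by ELISA. Activity was fitted bidirectionally relative to DMSO control; parallel SRB staining assessed cytotoxicity.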
# [13] = read-out: Monokine induced gamma interferon (MIG), CXCL9 (gene 4283); assay: BSK_hDFCGF_MIG: BioMAP Diversity Plus: hDFCGF Assay for Monokine induced gamma interferon (MIG) Biomarker Activity (AID 2283063); conditions: primary human foreskin fibroblasts; actives raise or lower the signal
# How it was run: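 ELISA read-out of MIG from primary human dermal fibroblasts 24 h post-dosing. Gain or loss of signal fitted bidirectionally, DMSO as baseline.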
# [14] = read-out: Matrix Metallopeptidase 1 (MMP1), MMP1 (gene 4312); assay: BSK_hDFCGF_MMP1: BioMAP Diversity Plus: hDFCGF Assay for Matrix Metallopeptidase 1 (MMP1) Biomarker Activity (AID 2283064); conditions: primary human foreskin fibroblasts; actives raise or lower the signal
# How it was run: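 Primary human foreskin fibroblasts exposed to chemicals for 24 h; MMP1 measured by ELISA. Cytotoxicity tracked by SRB staining in parallel cultures; bidirectional fit relative to DMSO.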
# [15] = read-out: Vascular cell adhesion molecule 1 (VCAM1), VCAM1 (gene 7412); assay: BSK_hDFCGF_VCAM1: BioMAP Diversity Plus: hDFCGF Assay for Vascular cell adhesion molecule 1 (VCAM1) Biomarker Activity (AID 2283065); conditions: primary human foreskin fibroblasts; actives raise or lower the signal;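 for AC50: VCAM-1 protein level quantified by ELISA after 24 h chemical exposure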
# How it was run: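 Primary human foreskin fibroblasts (hDFCGF system) were dosed with chemical and VCAM-1 was measured by ELISA 24 h later. Bidirectional curve fitting used DMSO as negative control and activity baseline.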
# [16] = read-out: Plasminogen activator inhibitor-1 (PAI1), SERPINE1 (gene 5054); assay: BSK_hDFCGF_PAI1: BioMAP Diversity Plus: hDFCGF Assay for Plasminogen activator inhibitor-1 (PAI1) Biomarker Activity (AID 2283066); conditions: primary human foreskin fibroblasts; actives raise or lower the signal
# How it was run: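 Human foreskin fibroblast primary cells, 24 h chemical exposure; PAI-1 measured by ELISA. Bidirectional fitting relative to DMSO; parallel cultures stained with SRB for total protein to flag overt cytotoxicity.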
# [17] = read-out: Intercellular Adhesion Molecule 1 (ICAM1), ICAM1 (gene 3383); assay: BSK_KF3CT_ICAM1: BioMAP Diversity Plus: KF3CT Assay for Intercellular Adhesion Molecule 1 (ICAM1) Biomarker Activity (AID 2283067); conditions: primary human keratinocytes with fibroblasts; actives raise or lower the signal
# How it was run: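 Human keratinocyte plus foreskin fibroblast primary co-culture was exposed to chemical for 24 h. ICAM-1 was then quantified by ELISA, and the data were fit bidirectionally against DMSO as the negative control and baseline.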
# [18] = read-out: Interferon-gamma inducible Protein 10 (IP10), CXCL10 (gene 3627); assay: BSK_KF3CT_IP10: BioMAP Diversity Plus: KF3CT Assay for Interferon-gamma inducible Protein 10 (IP10) Biomarker Activity (AID 2283068); conditions: primary human keratinocytes with fibroblasts; actives raise or lower the signal
# How it was run: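 In a primary skin co-culture of keratinocytes and fibroblasts, IP-10 is quantified by ELISA at 24 h after dosing. SRB staining of parallel wells monitors overt toxicity. Curves are fitted both directions against DMSO.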
# [19] = BSK_KF3CT_SRB: Viability Assessment in the BioMAP Diversity Plus: KF3CT Assay (AID 2283069); conditions: primary human keratinocytes with fibroblasts;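 note: fitted for both signal gain and loss against DMSO baseline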
# How it was run: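 Human keratinocyte and foreskin fibroblast co-culture exposed to chemical for 24 h. Total protein measured in parallel cultures by 0.1% sulforhodamine B staining after 10% TCA fixation, read at 560 nm; bidirectional fit relative to DMSO.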
# [20] = read-out: Interleukin-1 alpha (IL1a), IL1A (gene 3552); assay: BSK_KF3CT_IL1a: BioMAP Diversity Plus: KF3CT Assay for Interleukin-1 alpha (IL1a) Biomarker Activity (AID 2283070); conditions: primary human keratinocytes with fibroblasts; actives raise or lower the signal
# How it was run: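 Primary human keratinocyte plus foreskin fibroblast co-culture, dosed and measured at 24 h in 96-well plates. IL-1a level quantified by ELISA; bidirectional fit relative to DMSO.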
structure (smiles),measurement,setting,value
CC(C)NC(=O)N1CC(=O)N(c2cc(Cl)cc(Cl)c2)C1=O,outcome,[1],inactive
same,outcome,[2],inactive
same,outcome,[3],inactive
same,outcome,[4],inactive
same,outcome,[5],inactive
same,AC50,[6],0.702 µM (active)
same,outcome,[7],inactive
same,outcome,[8],inactive
same,outcome,[9],inactive
same,outcome,[10],inactive
same,outcome,[11],inactive
same,outcome,[12],inactive
same,outcome,[13],inactive
same,AC50,[14],0.148 µM (active)
same,outcome,[15],inactive
same,outcome,[16],inactive
same,outcome,[17],inactive
same,outcome,[18],inactive
same,outcome,[19],inactive
same,outcome,[20],inactive
N#Cc1c(Cl)cccc1Cl,outcome,[1],inactive
same,outcome,[2],inactive
same,outcome,[3],inactive
same,outcome,[4],inactive
same,outcome,[5],inactive
same,outcome,[6],inactive
same,outcome,[7],inactive
same,outcome,[8],inactive
same,outcome,[9],inactive
same,outcome,[10],inactive
same,outcome,[11],inactive
same,outcome,[12],inactive
same,outcome,[13],inactive
same,outcome,[14],inactive
same,outcome,[15],inactive
same,outcome,[16],inactive
same,outcome,[17],inactive
same,outcome,[18],inactive
same,outcome,[19],inactive
same,outcome,[20],inactive
CCOc1nc(F)cc2nc(S(=O)(=O)Nc3c(Cl)cccc3Cl)nn12,outcome,[1],inactive
same,outcome,[2],inactive
same,outcome,[3],inactive
same,outcome,[4],inactive
same,outcome,[5],inactive
same,outcome,[6],inactive
same,outcome,[7],inactive
same,outcome,[8],inactive
same,outcome,[9],inactive
same,outcome,[10],inactive
same,outcome,[11],inactive
same,outcome,[12],inactive
same,outcome,[13],inactive
same,outcome,[14],inactive
same,outcome,[15],inactive
same,outcome,[16],inactive
same,outcome,[17],inactive
same,AC50,[18],34 µM (active)
same,outcome,[19],inactive
same,outcome,[20],inactive
CCOC(=O)C(C)OC(=O)c1cc(Oc2ccc(C(F)(F)F)cc2Cl)ccc1[N+](=O)[O-] (centres undefined),outcome,[1],inactive
same,outcome,[2],inactive
same,outcome,[3],inactive
same,outcome,[4],inactive
same,outcome,[5],inactive
same,AC50,[6],6.41 µM (active)
same,outcome,[7],inactive
same,outcome,[8],inactive
same,outcome,[9],inactive
same,AC50,[10],8.12 µM (active)
same,outcome,[11],inactive
same,outcome,[12],inactive
same,outcome,[13],inactive
same,outcome,[14],inactive
same,outcome,[15],inactive
same,outcome,[16],inactive
same,outcome,[17],inactive
same,outcome,[18],inactive
same,outcome,[19],inactive
same,outcome,[20],inactive
Cc1ccc(N=CN(C)C=Nc2ccc(C)cc2C)c(C)c1,AC50,[1],31.6 µM (active)
same,outcome,[2],inactive
same,AC50,[3],29.1 µM (active)
same,outcome,[4],inactive
same,outcome,[5],inactive
same,AC50,[6],13.3 µM (active)
same,outcome,[7],inactive
same,AC50,[8],36.1 µM (active)
same,AC50,[9],14 µM (active)
same,AC50,[10],15.2 µM (active)
same,AC50,[11],28.4 µM (active)
same,AC50,[12],31 µM (active)
same,AC50,[13],29.7 µM (active)
same,AC50,[14],33.2 µM (active)
same,AC50,[15],15.8 µM (active)
same,AC50,[16],29.7 µM (active)
same,outcome,[17],inactive
same,AC50,[18],32.7 µM (active)
same,AC50,[19],28.6 µM (active)
same,outcome,[20],inactive
COC(=O)NC(=S)Nc1ccccc1NC(=S)NC(=O)OC,outcome,[1],inactive
same,outcome,[2],inactive
same,outcome,[3],inactive
same,outcome,[4],inactive
same,outcome,[5],inactive
same,outcome,[6],inactive
same,outcome,[7],inactive
same,outcome,[8],inactive
same,AC50,[9],29.8 µM (active)
same,outcome,[10],inactive
same,outcome,[11],inactive
same,outcome,[12],inactive
same,outcome,[13],inactive
same,AC50,[14],3.97 µM (active)
same,outcome,[15],inactive
same,outcome,[16],inactive
same,outcome,[17],inactive
same,outcome,[18],inactive
same,outcome,[19],inactive
same,outcome,[20],inactive
CCCN(CC)CC1COC2(CCC(C(C)(C)C)CC2)O1 (centres undefined),outcome,[1],inactive
same,outcome,[2],inactive
same,AC50,[3],1.98 µM (active)
same,outcome,[4],inactive
same,outcome,[5],inactive
same,AC50,[6],1.25 µM (active)
same,outcome,[7],inactive
same,outcome,[8],inactive
same,AC50,[9],5.6 µM (active)
same,outcome,[10],inactive
same,outcome,[11],inactive
same,AC50,[12],3.97 µM (active)
same,AC50,[14],1.43 µM (active)
same,outcome,[15],inactive
same,outcome,[16],inactive
same,outcome,[17],inactive
same,AC50,[18],3.97 µM (active)
same,outcome,[19],inactive
same,outcome,[20],inactive
